# Results taken from PubChem BioAssay (Tox21).
# Values joined by “and” are separate entries in the source; they are usually repeats but may differ in a detail not shown here. Identical values can stand only once. Inconclusive results are not listed. Entries that show only a call come without a potency. Some compounds were tested as several samples or in several runs, with calls that do not always agree. Active and inactive are the calls of the source. Calls follow the shape of the dose curve; as a rule, active = well fitted cell-killing curve with a large enough effect in the repeat runs; inconclusive = weak or mixed curves, or effect the other way; inactive = flat fitted curve, though single readings scatter.
# Test: qHTS assay to identify small molecule antagonists of the androgen receptor (AR) signaling pathway using the MDA cell line in the presence of 0.5 nM R1881 - cell viability counter screen (AID 1259242); also: nearly all actives have a fitted effect of over 45% in size
# Settings: MDA-kb2 viability, CellTiter-Fluor protease fluorescence, 16 h; series mostly up to 92.4 µM
# Excerpt: U.S. Tox21 Program National Center for Advancing Translational Sciences [NCATS] NIH Chemical Genomics Center [NCGC] U.S. Environmental Protection Agency [EPA] National Institutes of Environmental Health Sciences [NIEHS] National Toxicology Program [NTP] U.S. Food and Drug Administration [FDA] Tox21 Assay Overview: Androgen receptor (AR) is an important member of the nuclear receptor family. Its signaling plays a critical role in AR-dependent prostate cancer and other androgen related diseases. Considerable attention has been given in the past decades to develop methods to study and screen for the environmental chemicals that have the potential to interfere with metabolic homeostasis, reproduction, developmental and behavioral functions. Therefore AR binding assay for screening androgen antagonists can be used to identify potential endocrine disruptors. MDA-kb2 cells (from ATCC, deposited by Wilson et al.) were used to screen for AR inhibitors against Tox21 compound libraries. These cells are human breast carcinoma cells that were stably transfected with a luciferase reporter gene under control of the MMTV promoter that contains response elements for both androgen receptor (AR) and glucocorticoid receptor (GR). The current screening for identification of AR inhibitors against Tox21 libraries used lower concentration of (0.5 nM) R1881 as a stimulator. The cytotoxicity of the Tox21 compound libraries against MDA-kb2 cell line was tested by measuring live-cell protease activity using CellTiter-Fluor assay in the same wells.
# Tox21 Assay Protocol Summary: MDA-kb2 cells (cells cultured without CO2) were dispensed at 3,000 cells/well in 4 uL of culture medium into white wall/solid-bottom 1536-well plates (Corning Life Sciences, Corning, NY) using a Multidrop Combi (ThermoFisher Scientific, Waltham, MA) dispenser. After the assay plates were incubated at a 37C and 0% CO2 for 5 hr, 23 nL of compounds dissolved in DMSO, positive controls or DMSO only was transferred to the assay plate by a Pintool station (Kalypsys, San Diego, CA). The transfer of compounds was followed by the addition of 1 uL of 0.5 nM (final concentration) agonist (R1881)/culture medium using a Flying Reagent Dispenser (FRD, Aurora Discovery, San Diego, CA). The plates were incubated at 37C and 0% CO2 for 16 hr. For cytotoxicity assay, 1 uL of CellTiter-Fluor reagent (Promega Corporation, Madison, WI) was added to each well using the FRD and after 30 min incubation at 37C and 0% CO2, The fluorescence intensity was measured using ViewLux plate reader (PerkinElmer, Shelton, CT).
# Potency is read from the fitted curve at half-maximal effect.
row,SMILES,Potency
1,CCCCCCCCCCCCCCCCn1cc[n+](C)c1,inactive and 34.7 µM (active) and 48.7 µM (active)
2,O=c1nc(O)n(Cl)c(=O)n1Cl,inactive
3,Cc1cc(-c2ccc(N)c(C)c2)ccc1N,inactive
4,CCC[N+]1(C)CCCC1,inactive
5,Nc1ccc(Cl)cc1,inactive
6,O=C(O)CC(O)(CC(=O)O)C(=O)O,inactive
7,O=C(O)COc1ccc(Cl)cc1Cl,inactive
8,Oc1cccc2cccnc12,inactive
9,CCCC[N+]1(C)CCCCC1,inactive
10,O=P1(N(CCCl)CCCl)NCCCO1 (stereo not given),inactive
11,CC[N+](CC)(CC)CC,inactive
12,Cc1cc(Cl)ccc1OCC(=O)O,inactive
13,CCCCCCCCCCCC(=O)O,inactive
14,CCCCCCCCCCn1cc[n+](C)c1,inactive
15,OCCOc1ccccc1,inactive
16,C=CCOC(Cn1ccnc1)c1ccc(Cl)cc1Cl (stereo not given),inactive
17,CCCC[n+]1cccc(C)c1,inactive
18,C[C@]12CCC(=O)C=C1CC[C@@H]1[C@@H]2CC[C@]2(C)C(=O)CC[C@@H]12,inactive
19,CCCCn1cc[n+](C)c1C,inactive
20,N#CS,inactive

row,SMILES,Potency
1,COP(=O)(OC)C(O)C(Cl)(Cl)Cl (stereo not given),inactive
2,CC[N+]1(C)CCCC1,inactive
3,CCCC[n+]1ccccc1,inactive
4,COc1ccccc1N,inactive
5,CCCCCCCCCCCCOS(=O)(=O)O,inactive
6,CCCC[n+]1ccc(C)cc1,inactive
7,O=[N+]([O-])O,inactive
8,CCCCn1cc[n+](C)c1,inactive
9,CC[n+]1ccccc1,inactive and 30.4 µM (active)
10,O=[N+]([O-])c1ccccc1O,inactive
11,CCCCCCCCCCCCCC[P+](CCCCCC)(CCCCCC)CCCCCC,9.73 µM (active) and 13.8 µM (active)
12,CCOP(=S)(OCC)Oc1ccc2c(C)c(Cl)c(=O)oc2c1,inactive
13,COCC(=O)N(c1c(C)cccc1C)C(C)C(=O)OC (stereo not given),inactive
14,O=C(O)C(Cl)Cl,inactive
15,O=C(O)c1nc(Cl)ccc1Cl,inactive
16,CCCC[n+]1ccccc1C,inactive
17,COP(=O)(OC)OC=C(Cl)Cl,inactive
18,CCC(=O)C(CC(C)N(C)C)(c1ccccc1)c1ccccc1 (stereo not given),inactive
19,C1CCC(NC2CCCCC2)CC1,inactive
20,COc1ccc(N)cc1,inactive
